# Measured values as given in PubChem BioAssay AID602454 (National Center for Advancing Translational Sciences (NCATS), 2012).
# Inconclusive results are not listed. Active and inactive are the calls of the source. No rule for the calls is given here.
# Test: qHTS Assay for Inhibitors of Influenza NS1 Protein Function: Viral Replication TCID50
# Conditions: Influenza virus replication in cells, at 10 µM, stronger effect = lower value
# From the text: Influenza is a world-wide public health problem and emerging forms of the virus have the potential to cause a pandemic of equal or greater magnitude to the outbreaks recorded in 1918, 1957 or 1968. Vaccine development is proceeding and there also exist two classes of anti-influenza compounds. However these therapeutic modalities are neither fully effective nor widely enough available to fulfill global needs. In addition their potential usefulness against newly emergent strains is not known. Efforts are needed to develop novel agents against influenza virus, including broad-spectrum agents. Identification of small molecules that inhibit NS1 function either directly or by interfering with specific cellular pathways may be a key to increasing our defense against the virus.
# We have miniaturized and optimized a cell based assay in which NS1 from influenza A is expressed in the budding yeast S. cerevisiae. NS1 is a multi-functional protein that counters the host innate immune response and facilitates viral versus cellular gene expression. Expression of NS1 causes a pronounced slow growth phenotype in yeast due to its intrinsic molecular activities. Small molecules that suppress the slow growth phenotype can be identified by a straightforward growth recovery assay using optical density (OD) as the measurement. The same yeast strain not expressing NS1 was used as positive control in the yeast growth recovery assay.
# Hits resulting from the primary screen and other follow-up screens, were tested in two concentrations in this viral replication assay.
# NIH Chemical Genomics Center [NCGC]
# NIH Molecular Libraries Probe Centers Network [MLPCN]
# Assay Submitter (PI): Daniel Engel, University of Virgina
# Cell monolayers were infected at an m.o.i. of 0.1 for 48 h in the presence or absence of the compound, which was added at the beginning of infection. Virus titres were determined by TCID50 analysis (Reed, L. J. & Muench, H. (1938). A simple method of estimating fifty per cent endpoints. Am J Epidemiol 27, 493-497)
row,Structure (SMILES),viral titer (log10 TCID50)
1,COc1cc(-c2c(C#N)c(N)nc3c2c(C)nn3-c2ccc(C)cc2)ccc1O,8.5 (active)
2,COc1cc(-c2ccnc3c2c(C)nn3-c2cccc(F)c2)ccc1O,9 (active)
3,COc1cc(-c2c(C#N)c(=O)[nH]c3c2c(C)nn3-c2ccccc2)ccc1O,7.66 (active)
4,COc1cc(-c2c(C#N)c(N)nc3c2c(C)nn3-c2ccc(F)cc2)cc(OC)c1OC,9 (active)
5,COc1cc(-c2c3c(C)nn(-c4ccccc4)c3nc3[nH]c(=O)[nH]c(=O)c23)ccc1O,8.66 (active)
6,COc1cc(-c2ccnc3c2c(C)nn3-c2ccccc2)ccc1O,9 (active)
7,COc1cc(-c2c(C#N)c(N)nc3c2c(C)nn3-c2ccc(C)cc2)cc(OC)c1OC,8.66 (active)
8,CCOc1cc(-c2c(C#N)c(=O)[nH]c3c2c(C)nn3-c2ccc(F)cc2)ccc1O,8.66 (active)
9,COc1ccc(-c2c(C#N)c(N)nc3c2c(C)nn3-c2ccccc2)cc1OC,8.66 (active)
10,COc1ccc(-c2c(C#N)c(N)nc3c2c(C)nn3-c2ccc(Cl)cc2)cc1OC,9 (active)

# Same assay, conditions: Influenza virus replication in cells, viral titer, at 5 µM, stronger effect = lower value
row,Structure (SMILES),viral titer (log10 TCID50)
1,COc1cc(-c2c(C#N)c(N)nc3c2c(C)nn3-c2ccc(C)cc2)ccc1O,8.5
2,COc1cc(-c2ccnc3c2c(C)nn3-c2cccc(F)c2)ccc1O,9
3,COc1cc(-c2c(C#N)c(=O)[nH]c3c2c(C)nn3-c2ccccc2)ccc1O,8.5
4,COc1cc(-c2c(C#N)c(N)nc3c2c(C)nn3-c2ccc(F)cc2)cc(OC)c1OC,9
5,COc1cc(-c2c3c(C)nn(-c4ccccc4)c3nc3[nH]c(=O)[nH]c(=O)c23)ccc1O,8.66
6,COc1cc(-c2ccnc3c2c(C)nn3-c2ccccc2)ccc1O,9
7,COc1cc(-c2c(C#N)c(N)nc3c2c(C)nn3-c2ccc(C)cc2)cc(OC)c1OC,9
8,CCOc1cc(-c2c(C#N)c(=O)[nH]c3c2c(C)nn3-c2ccc(F)cc2)ccc1O,9
9,COc1ccc(-c2c(C#N)c(N)nc3c2c(C)nn3-c2ccccc2)cc1OC,9
10,COc1ccc(-c2c(C#N)c(N)nc3c2c(C)nn3-c2ccc(Cl)cc2)cc1OC,9
